DRD3 antagonist – blocks the human D3 dopamine receptor; P35462; D3R cells, DiscoveRx beta-arrestin luminescence, antagonist mode; hits give low values; max response, negative = inhibition, %; hit rate 2.5% among 360,000; AID 652054; in the data active = max response below about -50%; also: % is scaled to controls: 0 for no effect and ±100 for the full control effect
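Cells expressing the human receptor were seeded at 1500 cells/well, incubated overnight at 37 degrees C in 5% CO2, then exposed to library compounds with dopamine controls for 90 minutes at 37 degrees C before luminescent detection.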
D1 antagonist – antagonists of human D1 dopamine receptor. P21728. HEK293 TREx D1 cells, calcium flux, dopamine EC80; hits give low values. activity change, negative = inhibition, % at 10 µM. hit rate 3.2% among 360,000; in the data active = activity change below about -30%; also: % is scaled to controls: 0 for no effect and ±100 for the full control effect
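After overnight tetracycline induction at 30 C, force-coupled D1 HEK293 cells took up a no-wash calcium dye at room temperature. Compounds were added and monitored 180 s, and the response to EC80 dopamine was then recorded.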
D3 ag – activates the human D3 dopamine receptor. D3R DiscoveRx beta-arrestin cells, luminescence, 90 min. max activation, %. hit rate 0.58% among 410,000. AID 652048; in the data active = max activation above about 30%; also: 0% is about no effect
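Agonist mode: compounds and dopamine controls were applied to plated cells for 90 min at 37 degrees C after an overnight attachment at 1500 cells/well. Luminescent read-out followed 30 - 60 minutes at room temperature with DiscoveRx detection reagent.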
ERG-DNA inh – blocks human ERG Ets domain binding to DNA. P11308. fluorescence polarization, His-ERG Ets domain / labelled DNA. Potency, µM (highest dose often 76.9 µM), for inactives: at the highest dose FP activity, negative = inhibition, hits mostly inhibitors. hit rate 0.028% among 370,000; active = well fitted inhibition curve with a large enough effect in the polarisation, with a control signal flat; the % refers to the polarisation;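 also: polarization taken with two DNA probes labelled with fluorescein and Texas red; potency is read from the fitted curve at half-maximal effect; % of control where 0% means no effect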
Target sequence (P11308 whole entry, looked up, the tested form may be a part): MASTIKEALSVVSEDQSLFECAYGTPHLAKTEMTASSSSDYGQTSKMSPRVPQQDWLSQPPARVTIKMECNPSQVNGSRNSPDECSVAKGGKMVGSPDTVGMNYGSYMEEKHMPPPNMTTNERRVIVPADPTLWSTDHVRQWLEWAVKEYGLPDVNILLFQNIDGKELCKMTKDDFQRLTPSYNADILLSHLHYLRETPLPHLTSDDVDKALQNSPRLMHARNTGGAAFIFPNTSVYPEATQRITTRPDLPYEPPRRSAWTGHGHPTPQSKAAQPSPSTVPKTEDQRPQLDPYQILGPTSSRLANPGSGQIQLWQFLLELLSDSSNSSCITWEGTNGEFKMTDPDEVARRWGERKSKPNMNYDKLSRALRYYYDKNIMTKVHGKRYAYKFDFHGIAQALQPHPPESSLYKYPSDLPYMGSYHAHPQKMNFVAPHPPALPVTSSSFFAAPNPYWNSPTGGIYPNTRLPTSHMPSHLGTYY
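His-tagged ERG Ets domain (1 uM in the protein solution; 300mM KCl, 50mM Tris-HCl, 1mM EDTA, 1mM DTT, pH 7.5) received compound, then a probe mix of 5 nM fluorescein-DNA and 100nM Texas-615-DNA. Fluorescence polarization was read for both dyes.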
D1 agonist – human D1 receptor agonism; HEK293 T-REx D1 cells, calcium flux, agonist mode; activation, % at 2 µM; hit rate 1% among 360,000; AID 504660; in the data active = activation above about 30%; also: 0% is about no effect
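Inducible HEK293 T-REx D1 cells, force-coupled to calcium signalling, were plated at 4000 cells/well with tetracycline and held overnight at 30 C. After no-wash calcium dye loading, compound-evoked calcium rise over 180 s flagged agonists.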
D1 potentiator – human D1 dopamine receptor positive modulation. P21728. HEK293 TREx D1 cells, calcium flux, dopamine EC20 potentiation. potentiation, % at 10 µM. hit rate 0.036% among 360,000; in the data active = potentiation above about 30%; also: 0% is about no effect
Numbers without * were called inactive; . = not tested or not shown; ! = a repeat was not active. Shown are actives, neighbours in structure and some others; about 6.1% of the full set was active somewhere.

SMILES	DRD3 antagonist	D1 antagonist	D3 ag	ERG-DNA inh	D1 agonist	D1 potentiator
Cc1cc(=O)oc2cc(NS(=O)(=O)c3ccc(F)cc3)ccc12	14	-23	-2	-7%	8	-6
COc1ccc(CNC(=O)c2ccc(C(C)C)cc2)cc1	10	-47*	-2	7%	3	-4
CCN1CC(C)C(O)(c2ccccc2)CC1C (stereo not drawn)	6	18	-9	-3%	-1	-2
O=C(CN1CCC(n2nnc3cc(F)ccc32)CC1)Nc1ccc2c(c1)CCC2	-76*	-18	-11	0%	-1	-7
CCOC(=O)COc1ccc2c(C)c(CCN(CC)CC)c(=O)oc2c1	.	.	6	.	.	.
Cc1cc(Oc2ccc(-c3ccccc3)cc2)n2ncnc2n1	-7	-29	-4	-11%	4	-9
O=C(CSc1nnc(-c2ccncc2)n1-c1ccc(Cl)cc1)N1CCOCC1	-3	2	-1	.	4	2
O=C(Cc1ccc(S(=O)(=O)N2CCOCC2)s1)N1CCN(c2cccc(C(F)(F)F)c2)CC1	18	-32*	14	3%	14	-6
Cc1cc(-c2nn(-c3ccccc3F)cc2CNCCc2cnccn2)c(C)s1	-28	3	-15	0%	3	-6
Cc1ccccc1C(=O)Nc1cccc(NC(=S)NC(=O)c2cccs2)c1	-11	13	-1	-3%	1	-3
COc1ccc(CCNCC(O)COc2ccc(Cl)cc2)cc1OC (stereo not drawn)	0	11	-10	-4%	17	-7
COc1ccc(CCNC(=O)CSc2nnc(C(C)N(C)C)n2Cc2ccccc2)cc1OC (stereo not drawn)	7	16	-2	8%	2	-2
COc1ccc(CN2C(=O)C(O)(CC(=O)c3ccc4c(c3)OCO4)c3ccccc32)cc1OC (stereo not drawn)	3	-1	36*	-6%	3	-1
Cc1cc(C)c2nc(NNC(=O)c3cc(-c4cccs4)nc4ccccc34)sc2c1	89	-2	16	12%	-2	-4
O=C1/C(=C/c2ccc(O)cc2)SC(=S)N1CC1CCCO1 (stereo not drawn)	-24	-3	-1	128%	49*	0
CC(=O)Nc1ccc(S(=O)(=O)N(C)CC(=O)NC2=NCCS2)cc1	-4	-31*	-3	-18%	2	-8
CCn1c(NCc2cccc(OC)c2OC)nc2ccccc21	-27	8	-7	-17%	2	-4
CCN1CCN(C2=C(Cl)C(=O)N(Cc3ccccc3)C2=O)CC1	-50*	10	-7	-9%	1	-9
COc1cccc(CNC(=O)CCCn2nc(C)c3c(C)n(-c4ccc(C)cc4)nc3c2=O)c1OC	8	-54*!	2	2%	3	-1
N#C/C(=C/c1ccc(Br)s1)C(=O)NCCc1c[nH]c2ccccc12	2	-13	0	10%	0	-10
O=C(CN1CCN(c2ccccc2F)CC1)c1ccc(O)c(O)c1	-21	-8	-5	77%	0	0
CCc1ccccc1N(CC(=O)NC(C)(C)C)C(=O)CCC(=O)Nc1ccccn1	-2	-10	0	-4%	5	0
CC(C)N1CCC1(C)C(=O)Nc1cccc2ccccc12 (stereo not drawn)	6	.	8	.	.	.
COc1ccc(/C=N/Nc2nc(N3CCCC3)nc(N3CCCC3)n2)c(OC)c1OC	15	-42*	4	-5%	-1	-7
CC(=O)Nc1c(O)c2cccc3c2n(c1=O)CCC3	17	.	-17	-1%	.	.
O=C(Nc1ccncc1)c1sc2ccccc2c1Cl	7	-41*	-10	2%	6	-7
Cc1oc2cc3oc(=O)c(CCC(=O)NCCN4CCOCC4)c(C)c3cc2c1C	9	-3	41*	22%	3	1
CCOC(=O)C1=C(Cn2cnc3ccccc32)NC(=O)NC1c1cc(C)ccc1C (stereo not drawn)	19	43	34*	0%	3	-5
CC1CCCCN1CCNC(=O)Cn1nc(-c2ccccc2)ccc1=O (stereo not drawn)	-98*	-8	-11	.	0	-7
Cc1ccc(NC(=O)C2CCN(C(=O)c3ccco3)CC2)cc1	5	-15	3	-4%	-1	0
